# Experiments:
# Experiment in all cases: PBM binding z-score (relative to random genomic background probes); higher = stronger binding; sequences stand for … in GC…GCGATTGACAGCGTAGAATGAAGG
# [1] = tested on: RARb homodimer (NR concentration 270 nM)
# How it was run: (§1)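 Custom Agilent 4×180K protein-binding microarrays carried double-stranded probes. Their 34-nt variable regions held direct-repeat seeds, single-nucleotide variants, half-site ablations and random human genomic background sequences. Arrays were incubated 1 h with ligand-free nuclear receptor dimers in PBS pH 7.4, 2% milk, 0.02% Triton X-100, 1 mM DTT, 0.2 mg/mL BSA and 0.4 mg/ml salmon testes DNA. Antibodies against each partner (one per run) detected binding, and scanned fluorescence was regression-normalized. Binding z-scores use random background probes as reference.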
# [2] = tested on: RARg:RXRa (NR concentration 270 nM, RXRa partner concentration 90 nM)
# How it was run: as §1
# [3] = tested on: RARg homodimer (NR concentration 270 nM)
# How it was run: as §1
# [4] = tested on: RXRa DBDmut IVT, anti-RXR (DBD mutation: RXRa K156A/R161A, NR concentration 90 nM)
# How it was run: as §1
# [5] = tested on: RXRa homodimer (NR concentration 180 nM)
# How it was run: as §1
# [6] = tested on: THRa:RXRa (NR concentration 90 nM, RXRa partner concentration 90 nM)
# How it was run: as §1
# [7] = tested on: THRa homodimer (NR concentration 90 nM)
# How it was run: as §1
# [8] = tested on: VDR homodimer (NR concentration 270 nM)
# How it was run: as §1
Sequence,PBM binding z-score [1],PBM binding z-score [2],PBM binding z-score [3],PBM binding z-score [4],PBM binding z-score [5],PBM binding z-score [6],PBM binding z-score [7],PBM binding z-score [8]
ACTTACGGGTCAACCAGGTTATAGCACGCGTATA,3.43,5.74,5.08,2.31,6.13,3.79,0.987,2.74
CCGACTGGGGCAGAAATGTTACCATACCATCCGG,-0.118,0.0842,0.109,-0.424,0.066,-0.666,-0.0908,-0.0383
CTACCTAGGTGAACAAGGTCGTTGATTACTATTC,1.73,1.31,0.8,1.27,1.34,2.67,1.54,2.12
GCATATAGGTAAGACAAGGTGAAAGTCCGATTGT,0.617,0.376,0.405,0.267,0.545,3.81,0.676,-0.12
CGTCCAAGGTCAGAGAGGTCAGTGGATGCCGAGT,5.54,6.26,7.05,3.42,5.46,4.29,3.05,5.52
AGAAGGAGGTTAAGATCAGGGAAACAGAATACAT,1.51,1.73,1.36,0.0542,1.96,1.94,0.811,0.91
GCTTGTAGATCAAGTTTAAGAAAGACTAAGCTAA,-0.242,-0.195,-0.0872,0.649,-0.236,-0.0932,-0.618,0.27
AGAATGAGGTTATACGTAGATCAGGGAAGAAAGT,1.19,1.88,1.24,1.35,2.23,2.23,0.863,0.864
ACTCGGAGGACAAAAGTCAGAGCTACGCCAGTGA,0.442,0.411,0.784,0.783,0.0563,0.186,-0.517,-0.631
CAAACTAGGTCAAAGCTCAAAGTCGAGCCAACCA,2.4,4.14,4.25,1.91,3.7,2.39,0.666,0.583
ATCGAAAGGTCGAAGTGAGTATAGAGAAAGGGAA,1.86,3.79,3.6,1.4,3.83,1.81,-0.426,0.425
CAGCCTAGGTCAGGGCCACTATAGGAGGAACGTT,2.67,3.08,3.7,0.123,1.84,2.19,0.516,-0.129
TCTTGTCGATCAAAGGTTAAGAAAGCCGAAGCCT,1.49,2.01,0.765,0.676,2.43,1.33,-0.0604,0.0763
ATACCAAGGTGATCGTGAGGTCGTTGGTACTAAC,1.55,2.1,0.722,0.424,1.5,3.39,2.22,2.96
AGAACGAGGGCAATGCGTTGATAGCACGGGTGGC,0.934,1.05,1.65,1.2,0.834,0.775,-0.0819,1.17
TCGAGTAGTTTAGGGGCATTCAGAATGGCGTCGA,0.436,0.014,-0.0825,0.68,0.467,1.33,0.108,1.55
TCTCTGAGGACACGAAGGTCAGAGCTTTCCAGAG,3.87,3.32,3.9,1.21,1.92,4.11,4.02,1.71
CCGACTGGGGCCTAAGGTTACCATAAGCCAGCCC,1.1,0.451,-0.117,-0.875,0.652,2,1.26,0.0794
CCTACTGGGCCAAAAAGGTCATTGGTGCCGATAA,4.58,4.6,4.13,0.562,4.92,3.13,0.738,2.89

Sequence,PBM binding z-score [1],PBM binding z-score [2],PBM binding z-score [3],PBM binding z-score [4],PBM binding z-score [5],PBM binding z-score [6],PBM binding z-score [7],PBM binding z-score [8]
TTACCAAGGTGAAGGTCATTGATCCCTCTGTAGA,3.83,3.84,3.53,1.15,4.16,3.41,1.74,2.17
TCTAGCAGACCAGAGGGTCACTCAAGAGGTACGG,2.18,1.95,1.42,-0.0475,2.19,1.43,-0.387,0.415
CATACAGGGTCAGCTAGTCCAGAGTAGGGACGGC,2.88,4.26,4.24,1.65,4.04,2.86,0.757,1.68
CCTTACGGGTCACTAGGTTATAGCACGACGAGCG,3,4.53,4.46,1.22,4.2,2.29,0.139,1.24
CCGTACGGGTCACTCCAGGTTATAGCATCGGAGT,3.26,4.74,4.74,1.62,5.04,5.05,0.303,1.37
GCGACTGGGGCATCAGCAGGTTATCATAACTTAA,0.979,0.933,0.586,-0.0902,0.555,1.05,-0.305,-0.259
ACAGACAGGTAAGTGAAGGTAACTCAGCTGGACG,-0.171,-0.116,0.263,-0.281,-0.0799,0.972,-0.0252,-0.27
TGAATGAGGTTATAAGATCTGGGAACGTTGCAAA,0.515,1.04,0.631,0.607,1.61,1.67,0.199,0.194
CGAACGAGGGCCTGAGTTGATAGCAAATGCCGAT,-0.782,-0.386,-0.326,0.337,-0.236,-0.563,-0.666,-0.394
GCTAGTTGCTCAGTAAAAGGTCACACACCGGTCG,5.11,4.7,4.02,0.441,5.17,3.61,1.73,1.14
ATCTCTAGGTAAAGTTCAGTCAAAGATCGATAGA,2.8,2.17,2.39,1.6,1.35,1.46,0.288,2.11
TCATATAGGTAATACAGGTGAAATTCGGCATCTA,0.536,0.764,0.496,1.51,1.34,1.04,0.421,0.0975
TCGAGTAGGTTAGTCGGGGCATTCAACCAACATA,0.661,0.183,0.0739,0.482,0.119,1.28,0.217,0.466
TGAATGTGGTTATAAGATCAGGGAACGTTGCAAA,0.38,0.101,0.404,-0.35,0.0364,0.133,0.0859,0.37
GCTGCTAGGTGAGGTTGGTCAGCTAACGGGTACG,0.45,-0.285,-0.239,-0.389,-0.532,0.337,-0.133,-0.159
CAAACTAGGTCACAGAGGTCAAAATCCGTGCGTA,5.16,7.05,7.16,3.22,7.21,4.7,2.77,5.94
CGAACTAGGTCATCCAGGACTGTGAATACATTGA,2.93,4.02,4.47,2.26,2.62,2.95,1.17,1.39
TCGAGTAGGTTAGTAGGGGCATTCAGCCAACATA,0.576,0.0411,-0.0163,0.422,0.366,0.542,0.108,0.677
CCTATTAGTTGACCATAAGGACAACCGAAGCTCG,1.71,1.36,1.28,0.69,0.852,3.42,3.91,1.1

Sequence,PBM binding z-score [1],PBM binding z-score [2],PBM binding z-score [3],PBM binding z-score [4],PBM binding z-score [5],PBM binding z-score [6],PBM binding z-score [7],PBM binding z-score [8]
ATATGTAGGTTACATCCGGGTCAGTCAGGCTATG,2.61,3.29,1.88,0.541,2.01,3.19,1.66,1.45
CCTACTGGGCCATCAGGTCATTGAGATCAACGTT,2.68,2.15,2.06,0.124,1.43,3.28,2.88,1.89
GATACAGGGTCAGCTAGAGGCCAGGGTATGGAAA,3.59,6.74,4.95,0.978,4.38,3.08,0.844,1.01
GCTTACGGGTCGAAGGTTATAGCATGAATAGAAT,0.86,2.31,1.28,0.891,3.72,1.55,-0.161,0.682
CCGACTGGGGCAAGGTTACCAAAACGCACAGCCA,1.38,1.04,1.18,-0.429,1.23,1.29,0.178,-0.217
CAAACTAGGTCATCGGAAGGTCAAAGTCCGCATG,5.46,8.08,6.47,2.25,5.58,4.2,2.3,3.67
CCTATTAGTTGACAATAAGGGCAACCGAAGCTCG,1.52,1.04,0.963,0.782,0.644,1.8,0.906,0.927
CGAACTACGTCAAGGACAGTGAATCTCCGCACGC,0.242,-0.205,0.151,0.114,0.0152,1.67,1.13,0.0374
TCTTGTAGATCAGCAGGTTAAGTAAGCTGGCCAA,0.124,-0.106,-0.396,0.597,0.384,0.37,-0.0624,-0.499
CCGACTGGCGCAGAAAGGTTACCATACCATCCGG,1.78,0.821,0.575,-0.469,1.66,1.05,-0.286,-0.331
CGAGCTAGGTCATCCAGGACAGTGAATACATTGA,3.01,3.93,4.72,1.97,2.89,3.48,1.79,1.91
CCTCTGAGGACAACAGGAGGTCAGAGCTGCCAGA,3.48,3.66,3.51,1.29,1.78,3.92,3.02,1.69
AACGAAAGGTCGAGGTGAGTATAGAGAAAGGGAA,2.86,4.68,4.73,0.969,5.03,2.96,0.451,0.21
TAGCCTAGGTCAGATCGGGCCTGTATACGCTATA,1.97,2.53,3.21,-0.396,1.29,2.64,-0.216,-0.157
ATCTCTAGGTAACAAATTCAGTGAAAGAGAGGAC,0.688,0.707,0.762,-0.0663,0.508,1.02,0.762,0.435
GCTAGCAGTCCATTTGGGTCACTCAATGACGGGC,1.54,0.428,0.586,0.506,0.617,1.82,0.507,0.912
CCTAGTTGGTTAAGGTCACACACGCTATAGGTAC,4.5,4.48,4.33,2.36,4.63,4.64,6.15,4.12
AGTCAAAGTTCACTATGTAACGTAAGATTCAGCT,3.66,4.55,5.44,4.2,3.68,1.36,-0.244,3.86
TCTGGCAGGCCAGAGGGTCACTCAAGAGGTACGG,2.63,2.81,1.94,-0.443,2.6,1.62,-0.676,0.353

# — the supplement of paper PMC6555819
